Experimental data as given in the supplement of paper PMC8728848.
This is one part of a sample in which the strongest signals are shown more often than they occur.

Tests used:
Assay in all cases: glycan array binding signal (z-score within array); higher = stronger binding
Conditions in all cases: glycan notation: IUPAC condensed, linker removed; mutation: D57L
[1] = molecular target: GlcNAc(b1-2)[GlcNAc(b1-4)]Man(a1-3)[GlcNAc(b1-4)][GlcNAc(b1-2)[GlcNAc(b1-6)]Man(a1-6)]Man(b1-4)GlcNAc(b1-4)GlcNAc
Outline: (§1)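 Arrays were curated from the Consortium for Functional Glycomics database, 3228 in total, and kept only where the protein sequence was available. Binding is expressed as a within-array Z-score. This score was averaged across arrays of the same protein sequence at different concentrations or buffers and across linkers, and negative values can be read as non-binding.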

[2] = molecular target: GlcNAc(b1-3)Gal(b1-4)GlcNAc(b1-2)Man(a1-3)[GlcNAc(b1-3)Gal(b1-4)GlcNAc(b1-2)Man(a1-6)]Man(b1-4)GlcNAc(b1-4)GlcNAc
Outline: as §1

[3] = molecular target: GlcNAc(b1-3)Gal(b1-4)GlcNAc(b1-3)Gal(b1-4)GlcNAc(b1-3)Gal(b1-4)GlcNAc(b1-3)Gal(b1-4)GlcNAc(b1-2)Man(a1-3)[GlcNAc(b1-3)Gal(b1-4)GlcNAc(b1-3)Gal(b1-4)GlcNAc(b1-3)Gal(b1-4)GlcNAc(b1-3)Gal(b1-4)GlcNAc(b1-2)Man(a1-6)]Man(b1-4)GlcNAc(b1-4)[Fuc(a1-6)]GlcNAc
Outline: as §1

[4] = molecular target: GlcNAc(b1-3)Gal(b1-4)GlcNAc(b1-3)GalNAc
Outline: as §1

GlcNAc(b1-3)Man = molecular target: GlcNAc(b1-3)Man
Outline: as §1

[5] = molecular target: GlcNAc(b1-4)Gal(b1-4)GlcNAc
Outline: as §1

Kdn(a2-6)Gal(b1-4)GlcNAc = molecular target: Kdn(a2-6)Gal(b1-4)GlcNAc
Outline: as §1

Man(a1-2)Man(a1-3)Man = molecular target: Man(a1-2)Man(a1-3)Man
Outline: as §1

Man(a1-3)[Man(a1-6)]Man = molecular target: Man(a1-3)[Man(a1-6)]Man
Outline: as §1

[6] = molecular target: Man(a1-3)[Man(a1-6)]Man(a1-6)[Man(a1-3)]Man
Outline: as §1

[7] = molecular target: Man(a1-3)[Man(a1-6)]Man(b1-4)GlcNAc(b1-4)GlcNAc
Outline: as §1

[8] = molecular target: Neu5Ac(a2-3)Gal(b1-3)GalNAc(b1-4)[Neu5Ac(a2-3)]Gal(b1-4)Glc
Outline: as §1

[9] = molecular target: Neu5Ac(a2-3)Gal(b1-3)GlcNAc(b1-2)Man
Outline: as §1

[10] = molecular target: Neu5Ac(a2-3)Gal(b1-3)GlcNAc(b1-2)Man(a1-3)[GlcNAc(b1-4)][Neu5Ac(a2-3)Gal(b1-3)GlcNAc(b1-2)Man(a1-6)]Man(b1-4)GlcNAc(b1-4)GlcNAc
Outline: as §1

[11] = molecular target: Neu5Ac(a2-3)Gal(b1-3)GlcNAc(b1-6)GalNAc
Outline: as §1

[12] = molecular target: Neu5Ac(a2-3)Gal(b1-3)GlcNAc6S
Outline: as §1

[13] = molecular target: Neu5Ac(a2-3)Gal(b1-4)GlcNAc(b1-2)Man
Outline: as §1

[14] = molecular target: Neu5Ac(a2-3)Gal(b1-4)GlcNAc(b1-3)Gal(b1-4)GlcNAc
Outline: as §1

[15] = molecular target: Neu5Ac(a2-3)Gal(b1-4)GlcNAc(b1-3)Gal(b1-4)GlcNAc(b1-2)Man(a1-3)[Neu5Ac(a2-3)Gal(b1-4)GlcNAc(b1-3)Gal(b1-4)GlcNAc(b1-2)Man(a1-6)]Man(b1-4)GlcNAc(b1-4)GlcNAc
Outline: as §1

[16] = molecular target: Neu5Ac(a2-3)Gal(b1-4)GlcNAc(b1-3)Gal(b1-4)GlcNAc(b1-3)Gal(b1-4)GlcNAc(b1-2)Man(a1-3)[Neu5Ac(a2-3)Gal(b1-4)GlcNAc(b1-3)Gal(b1-4)GlcNAc(b1-3)Gal(b1-4)GlcNAc(b1-2)Man(a1-6)]GalNAc
Outline: as §1

[17] = molecular target: Neu5Ac(a2-3)Gal(b1-4)GlcNAc(b1-6)[Gal(b1-3)]GalNAc
Outline: as §1

[18] = molecular target: Neu5Ac(a2-3)Gal(b1-4)[Fuc(a1-3)]GlcNAc(b1-6)[Neu5Ac(a2-3)Gal(b1-3)]GalNAc
Outline: as §1

Neu5Ac(a2-3)GalNAc = molecular target: Neu5Ac(a2-3)GalNAc
Outline: as §1

[19] = molecular target: Neu5Ac(a2-6)Gal(b1-4)GlcNAc(b1-3)[Neu5Ac(a2-6)Gal(b1-4)GlcNAc(b1-6)]GalNAc
Outline: as §1

[20] = molecular target: Neu5Ac(a2-6)Gal(b1-4)GlcNAc6S
Outline: as §1

[21] = molecular target: Neu5Ac(a2-6)GalNAc(b1-4)GlcNAc
Outline: as §1

[22] = molecular target: Neu5Ac(a2-8)Neu5Ac(a2-3)Gal(b1-3)GalNAc(b1-4)[Neu5Ac(a2-3)]Gal(b1-4)Glc
Outline: as §1

[23] = molecular target: Neu5Ac9Ac(a2-3)Gal(b1-4)GlcNAc
Outline: as §1

[24] = molecular target: Neu5Gc(a2-6)Gal(b1-4)GlcNAc
Outline: as §1

[25] = molecular target: Neu5Gc(a2-8)Neu5Gc(a2-3)Gal(b1-4)GlcNAc(b1-3)Gal(b1-4)GlcNAc
Outline: as §1

B1: PNGase F (Flavobacterium meningosepticum) (protein)
chain: GIPAPADNTVNIKTFDKVKNAFGDGLSQSAEGTFTFPADVTAVKTIKMFIKNECPNKTCLEWDRYANVYVKNKTTGEWYEIGRFITPYWVGTEKLPRGLEIDVTDFKSLLSGNTELKIYTETWLAKGREYSVDFDIVYGTPDYKYSAVVPVVQYNKSSIDGVPYGKAHTLALKKNIQLPTNTEKAYLRTTISGWGHAKPYDAGSRGCAEWCFRTHTIAINNSNTFQHQLGALGCSANPINNQSPGNWTPDRAGWCPGMAVPTRIDVLNNSLIGSTFSYEYKFQNWTNNGTNGDAFYAISSFVIAKSNTPISAPVVTNLDPHHHHHH
glycan array binding signal (z-score) [1]: -0.146
glycan array binding signal (z-score) [2]: 0.239
glycan array binding signal (z-score) [3]: 0.677
glycan array binding signal (z-score) [4]: 0.274
glycan array binding signal (z-score) (GlcNAc(b1-3)Man): 2.62
glycan array binding signal (z-score) [5]: -0.997
glycan array binding signal (z-score) (Kdn(a2-6)Gal(b1-4)GlcNAc): 0.05
glycan array binding signal (z-score) (Man(a1-2)Man(a1-3)Man): -1.18
glycan array binding signal (z-score) (Man(a1-3)[Man(a1-6)]Man): 0.446
glycan array binding signal (z-score) [6]: 3.32
glycan array binding signal (z-score) [7]: 0.156
glycan array binding signal (z-score) [8]: 0.797
glycan array binding signal (z-score) [9]: -0.518
glycan array binding signal (z-score) [10]: 0.012
glycan array binding signal (z-score) [11]: 0.237
glycan array binding signal (z-score) [12]: 1.09
glycan array binding signal (z-score) [13]: 3.1
glycan array binding signal (z-score) [14]: -0.525
glycan array binding signal (z-score) [15]: 0.19
glycan array binding signal (z-score) [16]: 0.914
glycan array binding signal (z-score) [17]: 2.77
glycan array binding signal (z-score) [18]: 0.57
glycan array binding signal (z-score) (Neu5Ac(a2-3)GalNAc): 1.19
glycan array binding signal (z-score) [19]: -0.712
glycan array binding signal (z-score) [20]: 0.924
glycan array binding signal (z-score) [21]: -1
glycan array binding signal (z-score) [22]: -0.06
glycan array binding signal (z-score) [23]: -1.04
glycan array binding signal (z-score) [24]: 0.069
glycan array binding signal (z-score) [25]: -0.629
